Most compounds without a hit are left out; they make up all but 4% or so of the library.
Wnt bcat act = activators of Wnt/beta-catenin signaling; Wnt/beta-catenin reporter cell assay, activator, plate reader; activation, % at 9.35 µM; actives 1.2% (n = 300,000); in the data active = activation above about 30%, passing the limit was not always enough;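 note: 0% = neutral control wells and 100% = positive control wells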
PAX8 inh HTS = inhibitors of PAX8 transcriptional activity in RMG-I cells; RMG-I TPO-luciferase reporter, SteadyGlo, 24 h; inhibition, % at 12.6 µM; actives 1.2% (n = 360,000); AID 652154;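 active = mean replicate inhibition at least 60% with every replicate also reaching 60%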;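 note: luciferase light reporting Pax8 driven TPO promoter activity; plate controls were median of neutral control wells for no effect and mitoxantrone controls for full effect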
esBAF inh = SWI/SNF esBAF complex inhibition. mouse ES cells, Bmi1-luciferase knock-in reporter, 24 h; 100% = twice the neutral-well signal. actives 2% (n = 350,000). reporter increase, % at 12.5 µM; in the data active = activation above about 40%;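 note: 0% = median of the plate's neutral control wells and 100% = double that signal; a rise in the Bmi1 reporter signal indicates esBAF inhibition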
MITF TRPM1 inh = inhibitors of MITF-driven TRPM1 promoter in melanoma cells. SK-MEL-5 TRPM1 promoter luciferase, 24 h. inhibition, % at 12.5 µM. actives 0.83% (n = 330,000). AID 488899;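 active = mean inhibition across replicates of 60% or more, whatever share of single replicates reaches that level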
EWS-Fli inh = inhibitors of EWS/Fli oncoprotein transcriptional activity; A673 NR0B1-luciferase reporter, viability-normalised; inhibition, % at 12.6 µM; actives 0.67% (n = 350,000);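 active = mean inhibition of at least 50% after viability correction, with every replicate also passing that limit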;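 note: firefly luciferase signal divided by Alamar Blue viability fluorescence both relative to DMSO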
MITF TRPM1 HTS = increases MITF-driven TRPM1 promoter luciferase signal. SK-MEL-5 TRPM1-promoter luciferase, 24 h; % of positive control, neutral wells = 0. activation, % at 12.5 µM. actives 0.75% (n = 300,000);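 active = mean activation of at least 80% with every replicate also reaching 80%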;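 note: 0% = neutral control wells and 100% = parthenolide positive control wells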
An asterisk follows results filed as active; . = not tested or not shown.

SMILES	Wnt bcat act	PAX8 inh HTS	esBAF inh	MITF TRPM1 inh	EWS-Fli inh	MITF TRPM1 HTS
O=C(Cn1cc(C(F)(F)F)cc(Cl)c1=O)NCc1ccc(F)cc1	9	-93	58*	-54	-36	48
O=C(c1ccncc1)N1CCN(c2cc(-c3ccccc3)nc3cc(-c4cccc(Cl)c4)nn23)CC1	-7	68*	9	.	20	.
O=C(/C=C/c1ccc2ccccc2n1)N1CCN(S(=O)(=O)c2ccc(F)cc2)CC1	-8	68*	.	52	25	-43
CC(C)NC(=O)N(C)C[C@@H]1OCCCC[C@@H](C)Oc2ccc(NC(=O)CCCN(C)C)cc2C(=O)N([C@@H](C)CO)C[C@H]1C	.	-8	.	.	.	.
O=C(NCC[C@@H]1CC[C@@H](NC(=O)C2CCCCC2)[C@H](CO)O1)Nc1ccc(Cl)cc1	.	-56	40	.	-39	.
Cc1cccc(C)c1NS(=O)(=O)c1ccc(-c2cnc(C3CC3)o2)cc1	-17	92*	-15	74*	.	-74
COc1ccc(S(=O)(=O)N(C)C[C@@H]2Oc3ccc(NC(=O)Nc4ccc(C(F)(F)F)cc4)cc3CC(=O)N([C@H](C)CO)C[C@@H]2C)cc1	.	78*	0	.	44	.
Cc1ccsc1C(=O)Nc1nccs1	6	-75	13	-13	-51	11
O=C(CCn1c(=O)oc2ccccc21)N1CCOCC1	.	.	-9	13	.	.
Cc1ccc(C(=O)OCC(=O)NC(=O)NCc2ccccc2)cc1C	0	-19	-4	2	-1	-4
C[C@H]1CN([C@@H](C)CO)C(=O)Cc2cc(NC(=O)Nc3cccc4ccccc34)ccc2O[C@@H]1CN(C)S(=O)(=O)c1ccccc1	.	8	-7	.	11	.
C[C@H](CO)N1C[C@H](C)[C@H](CN(C)S(=O)(=O)c2ccc(C#N)cc2)Oc2ncc(C#Cc3ccc(C(F)(F)F)cc3)cc2C1=O	.	74*	.	.	.	.
Cc1ccc(N(C)S(=O)(=O)c2ccc(-c3cnc(C4CC4)o3)cc2)cc1	-2	41	0	17	52*	-16
COc1ccc(OCc2cc(C(=O)N(C)Cc3cc(C)no3)no2)c(Cl)c1	4	-248	48*	-61	.	47
O=C(Nc1nc2ccc(F)cc2s1)c1cccs1	57*	-118	.	-42	-6	46
CCOc1ccc(N/C(C)=C\C(=O)c2ccc3c(c2)OCCO3)cc1	36*	-1	.	-52	-121	45
CC(C)NC(=O)N[C@@H]1C=C[C@@H](CC(=O)NCc2ccc(Oc3ccccc3)cc2)O[C@@H]1CO	.	3	4	.	10	.
Cc1ccc(C(C)C)c(OCc2ccc(C(=O)N/N=C/c3cccc(O)c3O)cc2)c1	28	57	.	83*	30	-83
CCC(=O)Nc1cccc(-c2ccc(N3CCN(C)CC3)nn2)c1	.	.	41*	-88	.	85*
O=C(Nc1cccc(Cl)c1)Nc1cc(S(=O)(=O)N2CCCCC2)ccc1Cl	-13	75*	.	80*	23	-78
CCCCC(=O)Nc1cccc(-c2nnc(-c3ccccc3)o2)c1	.	.	7	-13	.	13
Cc1noc(C)c1S(=O)(=O)Nc1ccc2c(c1)C(=O)N([C@@H](C)CO)C[C@@H](C)[C@@H](CN(C)Cc1ccccc1)OCCCC[C@@H](C)O2	.	27	7	.	5	.
Clc1ccc(-c2cc(CSc3cccc(Cl)c3)on2)cc1	1	.	10	-12	.	15
COc1ccc(/C=C2\SC(=O)N(CCNC(=O)C3CC4C=CC3C4)C2=O)cc1 (stereo not drawn)	-1	-178	.	-137	-109	136*
Cc1ccc2nc(NC(=O)C3CCN(C(=O)c4ccc(F)cc4)CC3)sc2c1	1	1	9	41	-10	-39
SMILES	Wnt bcat act	PAX8 inh HTS	esBAF inh	MITF TRPM1 inh	EWS-Fli inh	MITF TRPM1 HTS
COc1ccc(C#Cc2ccc([C@@H]3[C@H](CO)N4CCCCN(C(=O)Nc5ccc(F)cc5)C[C@@H]34)cc2)cc1	.	107*	.	.	.	.
O=C(C[C@H]1C[C@H]2c3cc(NC(=O)C4CCC4)ccc3O[C@H]2[C@@H](CO)O1)NC1CCCCC1	.	-1	-3	.	-7	.
Cc1ccc(CSCCNC(=O)c2ccc(N(C)S(=O)(=O)c3ccccc3)cc2)cc1	.	.	-3	-6	.	6
O=C(CN1C(=O)c2ccccc2S1(=O)=O)c1ccc(O)c(O)c1	-1	-4	.	17	22	.
O=C1CSC(c2cccnc2)N1Cc1ccc(Cl)cc1 (stereo not drawn)	35*	-5	0	-8	0	10
COC(=O)C1=C(N)Oc2c(oc(CO)cc2=O)C1c1ccc(F)cc1 (stereo not drawn)	40*	22	.	.	-6	.
